# Source: PubChem
# USP30 inh: inhibitors of human USP30 deubiquitinase; Q70CQ3; purified USP30, Ub-rhodamine cleavage fluorescence; inhibition, % at 25 µM; 47,000 compounds, 5.3% hits
# USP8 block: human USP8 deubiquitinase inhibition; purified USP8, Ub-rhodamine cleavage fluorescence, 30 min; P40818; 47,000 compounds, 4.2% hits; inhibition, % at 20 µM; AID 1645853
# USP17 block: human USP17-like deubiquitinase inhibition. 47,000 compounds, 6.5% hits. inhibition, % at 50 µM. AID 1645855. A8MUK1. purified USP17, Ub-rhodamine cleavage fluorescence, 3 h
# USP10 inh: blocks human USP10 ubiquitin-rhodamine cleavage; Q14694; purified USP10, Ub-rhodamine fluorescence, 60 min; inhibition, % at 20 µM; 47,000 compounds, 1.1% hits
# Target sequence (Q14694 whole entry, looked up): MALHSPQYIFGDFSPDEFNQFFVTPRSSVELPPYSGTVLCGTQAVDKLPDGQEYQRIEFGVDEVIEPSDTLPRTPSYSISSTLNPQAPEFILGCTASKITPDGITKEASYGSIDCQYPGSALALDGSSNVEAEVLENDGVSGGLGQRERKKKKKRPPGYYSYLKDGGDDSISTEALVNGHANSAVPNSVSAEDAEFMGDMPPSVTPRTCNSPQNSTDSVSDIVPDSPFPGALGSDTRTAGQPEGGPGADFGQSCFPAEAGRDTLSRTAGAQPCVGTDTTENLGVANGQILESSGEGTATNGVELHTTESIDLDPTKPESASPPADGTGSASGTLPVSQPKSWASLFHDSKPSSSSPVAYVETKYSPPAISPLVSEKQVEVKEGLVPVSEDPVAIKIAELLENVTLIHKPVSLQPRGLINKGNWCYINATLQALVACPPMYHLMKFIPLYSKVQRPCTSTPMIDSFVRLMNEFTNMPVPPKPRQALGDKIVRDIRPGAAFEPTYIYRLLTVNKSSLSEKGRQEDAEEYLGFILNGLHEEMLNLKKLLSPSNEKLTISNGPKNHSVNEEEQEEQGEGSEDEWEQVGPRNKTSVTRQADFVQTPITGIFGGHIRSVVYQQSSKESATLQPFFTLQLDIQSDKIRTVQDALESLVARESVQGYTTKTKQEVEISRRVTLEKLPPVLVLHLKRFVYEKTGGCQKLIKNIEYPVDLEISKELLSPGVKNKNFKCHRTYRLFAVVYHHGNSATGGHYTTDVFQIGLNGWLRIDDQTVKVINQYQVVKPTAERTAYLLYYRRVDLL
# USP28 block: inhibitors of human USP28 deubiquitinase; purified USP28, Ub-rhodamine cleavage fluorescence, 30 min; inhibition, % at 25 µM; 47,000 compounds, 3% hits; AID 1645857
# * hit, by the source's call; / = no result shown. Most compounds without a hit are left out; they make up all but 14% or so of the library. No stated cut-off is given here; in the data, active means inhibition above about 30%; inactive means the rest.
SMILES,USP30 inh,USP8 block,USP17 block,USP10 inh,USP28 block
COc1ccc(CSc2nnc(-c3ccccn3)n2-c2ccc(OC)cc2)cc1,38*,8,6,-1,10
Cn1nc(-c2ccccc2F)c2cc(C(=O)NCCc3ccc(S(N)(=O)=O)cc3)sc21,32*,33*,10,7,22
CCOc1cccc(-c2cc(C(=O)Nc3ccc4c(c3)OCO4)c3ccccc3n2)c1,-302,36*,-60,-7,-96
Cc1cccc(NC(=O)CSc2nnc(CNc3ccc(Cl)cc3)n2C)c1C,-5,44*,-2,-1,0
c1ccc(CNc2nn3c(-c4cccnc4)cnc3s2)cc1,40*,-1,32*,8,10
COc1cccc(-n2ccc(=O)c(-c3nc(-c4cccc(C)c4)no3)n2)c1,-48,7,0,-6,1
Cc1ccc(S(=O)(=O)N2CCN(C(=O)CN3c4ccccc4CC3C)CC2)c(C)c1 (configuration not stated),-129,37*,-7,-12,-15
CCOC(=O)C1CCCN(C(=O)COc2ccc3c(=O)c(Oc4ccccc4F)c(C)oc3c2)C1 (configuration not stated),10,-2,3,-1,0
O=C(CSc1nnc(-c2cnccn2)n1Cc1ccco1)Nc1cccc(F)c1,-44,-3,-13,-9,-2
O=C(NCc1ccco1)c1nc(-c2ccc3cc[nH]c3c2)no1,-32,-17,-11,-2,0
O=C(Nc1ccc2[nH]ncc2c1)c1ccc(F)cc1,0,-2,22,0,0
COc1cnc(CSc2ncccn2)cc1OCC(=O)Nc1cc(C)ccc1C,55*,-63,-16,-1,-17
O=C(OCC(=O)N1CCC(Cc2ccccc2)CC1)c1cccc(S(=O)(=O)N2CCOCC2)c1,-5,-1,0,-4,6
Cc1ccc(NC(=O)c2ccc3c(c2)N(S(C)(=O)=O)CC3)cc1,14,2,51*,10,50*
CC1CCc2c(sc3nc(CN4CCOCC4)nc(Nc4ccc(C(C)(C)C)cc4)c23)C1 (configuration not stated),9,31*,16,3,4
COC(=O)C12Oc3cc4c(c(O)c3C(O)=C1C(=O)CCC2O)C1C=CC2(C4)C(=O)c3cc(C)cc(O)c3C(O)=C2C1=O (configuration not stated),-63,-59,48*,-10,30
O=C(c1cc2c(s1)CN(C1CCCC1)C2)N1CCCN(c2ncccn2)CC1,-49,84*,21,-9,-1
O=C(NCC(c1cccnc1)N1CCc2ccccc2C1)C(=O)Nc1ccc2c(c1)OCO2 (configuration not stated),-6,24,75*,19,-6
Cc1cc(=O)n(CC(=O)NCc2ccc(F)cc2F)c(N2CCCCC2)n1,16,24,8,0,10
CCc1ccccc1NC(=O)CCc1c(C)nc2c(c1C)c(=O)n(C)c(=O)n2C,16,22,20,2,9
COC(=O)c1cc2c(ccn2C)n1CC(=O)N(C1CCCCC1)C1CCCCC1,-301,49*,-29,-5,-80
COc1ccccc1-c1nnc(-c2cccc(S(=O)(=O)N3CCOCC3)c2)o1,-2,-3,-2,0,-4
C=C(C/C=C/C(C)(C)O)[C@H]1CC[C@]2(C)[C@@H]1CC[C@@H]1[C@@]3(C)CC[C@H](O)C(C)(C)[C@@H]3CC[C@]12C,27,2,15,8,14
O=C(COc1ccc(S(=O)(=O)N2CCOCC2)cc1)N1CCC(Cc2ccccc2)CC1,21,-32,3,2,57*
CCCCc1nc2sc3c(SCC(=O)Nc4cccc(C)c4)ncnc3c2c2c1CCC2,-12,-1,64*,-2,4
SMILES,USP30 inh,USP8 block,USP17 block,USP10 inh,USP28 block
Cc1cccc(N2CCn3c2nc2c3c(=O)n(CCN3CCOCC3)c(=O)n2C)c1,38*,2,5,2,12
O=C1CC(c2ccc(O)cc2)c2c(nc(-c3ccccc3)[nH]c2=O)N1 (configuration not stated),/,8,35*,2,/
COc1cc(C(=O)Nc2ccc3nccnc3c2)cc(OC)c1OC,-33,3,18,3,34*
COc1ccc(C2CCNc3ccccc3N2)cc1 (configuration not stated),-151,37*,-10,-5,-29
COc1ccc(-n2ccn3c(CCC(=O)NCc4ccccc4)nnc3c2=O)cc1,8,19,0,2,-3
COc1ccc(CNC(=O)c2ccc(-c3csc(C)n3)cc2)cc1,6,0,8,12,4
Cc1cccc(OCCC(=O)NCc2ccc(F)cc2)c1,17,17,9,0,9
O=C1N(Cc2ccc(F)cc2)CCN1c1ccc2c(c1)OCO2,20,12,11,4,48*
O=C(CNc1ncnc2sc(-c3ccccc3)cc12)Nc1ccc(F)c(F)c1,-208,-16,-25,2,-40
COc1ccc(NC(=O)c2ccccc2OCC(=O)Nc2ccccc2C(F)(F)F)c(C)c1,-1,52*,79*,5,-1
CCn1c(CN2CCc3ccccc3C2)nc2cc(S(=O)(=O)N(C)C)ccc21,-42,79*,34*,-5,5
COc1ccc(C)cc1NC(=O)c1cc(-c2ccc(Cl)cc2)nc2ccccc12,-13,-7,-3,-3,-10
CN(Cc1ccccc1)S(=O)(=O)c1ccc(NC(=O)c2ccc(Cl)cc2)cc1,31*,4,15,7,-4
Fc1ccccc1CN1CCC[C@H]1c1nc(-c2ccc(-c3cncnc3)nc2)no1,-31,-9,-13,1,-1
COc1cnc(CSc2nccc(C)n2)cc1OCC(=O)Nc1cc(C)ccc1C,24,-4,1,-3,14
OCCSc1nnc(N2CCCC2)n1-c1cccc(Cl)c1,18,3,4,0,11
COc1ccc(S(=O)(=O)N2CC[C@@H]3CN(C(=O)c4ccccc4)[C@@H]3C2)cc1,0,4,-6,0,-1
COCCn1ccc2nc(C)c(C(=O)NCc3ccccc3)cc2c1=O,16,-2,17,-4,7
O=C1Nc2c(Cl)cc(Cl)cc2C1(O)c1sc(NC2CCCCC2)nc1-c1ccccc1 (configuration not stated),8,87*,66*,4,8
CN1C(=O)COc2cc(-c3noc(C(=O)NC4CCCCC4)n3)ccc21,31*,19,26,-1,12
O=C(Cc1ccc(Cl)cc1)NCc1csc(-c2ccccc2)n1,0,-6,-3,0,-4
N#Cc1cccc(CN2CC[C@H](c3nnc(-c4cccnc4)o3)C2)c1,6,54*,1,2,13
CNc1nc2c(c(=O)n1C)CN(C(=O)Nc1cccc3ccccc13)CC2,-27,90*,71*,21,43*
CC(Nc1ccc(Oc2ccccc2)cc1)C(=O)Nc1cccc(C#N)c1 (configuration not stated),/,5,37*,12,/
